Hits are enriched below; roughly 1.6% of the tested compounds scored in any of these assays.
KCNQ2 pot: enhances the rat KCNQ2 potassium channel. O88943. CHO-K1 KCNQ2, FluxOR thallium flux fluorescence; hits give high values. B-score at 10 µM. actives 0.54% (n = 310,000). AID 2239;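 active = fluorescence ratio B-score at least 3 SD of library B-scores, with initial fluorescence B-score within 3 of them, cut at about 5.3 in these data; same plate scores as AID 2156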;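 note: B-score of peak minus minimum over baseline fluorescence ratio after K+ and Tl+ stimulus; positive B-score means potentiation of KCNQ2 with more thallium influx and brighter signal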
Target sequence (O88943 whole entry, looked up): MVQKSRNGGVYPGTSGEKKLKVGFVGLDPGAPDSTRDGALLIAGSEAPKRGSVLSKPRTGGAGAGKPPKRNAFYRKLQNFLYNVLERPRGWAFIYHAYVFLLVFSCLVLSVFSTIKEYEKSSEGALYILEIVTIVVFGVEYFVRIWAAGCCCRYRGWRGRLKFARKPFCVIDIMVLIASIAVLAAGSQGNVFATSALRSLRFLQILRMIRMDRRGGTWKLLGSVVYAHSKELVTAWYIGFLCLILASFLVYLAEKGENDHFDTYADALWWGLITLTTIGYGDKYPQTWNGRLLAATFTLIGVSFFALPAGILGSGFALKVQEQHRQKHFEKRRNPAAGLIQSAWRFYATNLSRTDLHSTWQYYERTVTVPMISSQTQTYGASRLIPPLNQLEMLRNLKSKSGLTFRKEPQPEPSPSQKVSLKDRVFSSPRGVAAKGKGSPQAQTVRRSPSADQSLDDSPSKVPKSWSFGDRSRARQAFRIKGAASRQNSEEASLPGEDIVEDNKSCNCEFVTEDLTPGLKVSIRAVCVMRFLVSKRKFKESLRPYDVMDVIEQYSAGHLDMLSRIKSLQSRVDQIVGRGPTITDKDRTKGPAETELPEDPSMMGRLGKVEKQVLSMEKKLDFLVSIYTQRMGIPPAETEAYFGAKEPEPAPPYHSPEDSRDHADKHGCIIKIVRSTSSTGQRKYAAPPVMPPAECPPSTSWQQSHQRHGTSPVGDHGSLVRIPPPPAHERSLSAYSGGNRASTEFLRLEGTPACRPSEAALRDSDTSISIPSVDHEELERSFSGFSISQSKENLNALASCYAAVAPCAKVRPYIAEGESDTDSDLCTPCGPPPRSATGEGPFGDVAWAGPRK
KCNQ2 block: KCNQ2 (rat) channel inhibition | O88943 | CHO-K1 KCNQ2, FluxOR thallium flux, 20 min; hits give low values | B-score at 10 µM | actives 1.1% (n = 310,000);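 active = fluorescence ratio B-score at most minus 3 library SDs, with starting brightness B-score within 2 library SDs, cut at about -5.5 in these data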
* hit, by the source's call; i = inactive; · = no result given.

SMILES | KCNQ2 pot | KCNQ2 block
CC1(C)Cc2c(cnn2-c2cccc(F)c2)C(NC(=O)CSc2ccncc2)C1 (stereo not drawn) | 0.13 | i
CN1C(CC(=O)Nc2ccc(Cl)cc2Cl)c2ccccc2CC1(C)C (stereo not drawn) | · | i
COc1ccc(C2CC(c3cccs3)=Nc3ccccc3S2)cc1 (stereo not drawn) | -6 | -6*
CCN(CC)S(=O)(=O)c1ccc(N2CCOCC2)c(NC(=O)COc2ccc(Cl)cc2)c1 | -6.6 | -6.6*
O=C(O)Cc1coc2cc3c(cc12)CCC3 | · | i
CC(C)(C)CC(=O)Nc1cc2c3c(c1)CCC(=O)N3CCC2 | 1.2 | i
Cc1cccc(/C=C2\Sc3ccc(C(=O)N4CCC(C)CC4)cc3N(C)C2=O)c1 | -6.5 | -6.5*
Cc1ccc(S(=O)(=O)N(CC(=O)NCC2CCCO2)Cc2ccc(F)cc2)cc1 (stereo not drawn) | · | i
CC(C)OCCCNC(=S)NNC(=O)c1ccc(Cl)c(Cl)c1 | · | i
Cc1ccc(C)n1-c1sc2c(c1C#N)CCCC2 | -5.9 | -5.9*
Cc1ccc2c(CN3C(=O)NC4(CCCCC4)C3=O)cc(=O)oc2c1C | -6.6 | -6.6*
Fc1cccc(CO/N=C/c2c(-c3ccccc3)nc3ccc(Cl)cn23)c1 | -6.8 | -6.8*
COc1cc(/C=N\NC(=O)C(C)(C)O)ccc1OC/C=C/c1ccccc1 | · | i
CC(=O)c1ccc(OCCCC(=O)Nc2cccc(-c3nn[nH]n3)c2)cc1 | · | i
CC(C)[C@H](NC(=O)c1ccccc1)C(=O)OCC(=O)N1CCN(C(=O)c2ccco2)CC1 | · | i
O=C(O)c1nn(CCSc2ccccc2F)c(=O)c2ccccc12 | 0.49 | i
O=C(NCc1ccccc1C(F)(F)F)C1CCC(=O)N(CCCc2ccccc2)C1 (stereo not drawn) | · | i
COc1ccc(C(CNC(=O)c2oc3cc(C)c(C)cc3c2C)N2CCCCC2)cc1 (stereo not drawn) | · | i
CC(=O)c1c(C)[nH]c(C(=O)OC(C)C(=O)Nc2cc(S(=O)(=O)N3CCCCC3)ccc2Cl)c1C (stereo not drawn) | · | i
O=C(c1cc([N+](=O)[O-])[nH]n1)N1CCSCC1 | · | i
Cc1ccc(OCCCCN2CCCCC2)c(C)c1 | 0.92 | i
O=C(Nc1cc(Sc2nc3ccccc3s2)cc([N+](=O)[O-])c1)c1ccccc1F | -6 | -6*
O=C(NNC1=C(C(=O)C(F)(F)F)CCC1)c1cccc(O)c1 | 4.4 | i
CCn1c(=O)c2cc(C(=O)N(C)c3ccc(OC)cc3OC)sc2c2ccccc21 | · | i
COc1ccc(OC)c(-c2nn(-c3ccccc3)cc2C(=O)NCC(c2cccs2)N2CCOCC2)c1 (stereo not drawn) | · | i
SMILES | KCNQ2 pot | KCNQ2 block
COc1cccc(/C=N/n2c(=S)n(C)c3cc(C)c(C)cc32)c1OC | -6.1 | -6.1*
COc1ccc(-n2cccc2/C=C/[N+](=O)[O-])cc1 | -6.5 | -6.5*
CC(C)N(Cc1nc(-c2ccc(Cl)cc2)no1)C(=O)C(c1ccccc1)c1ccccc1 | -6.2 | -6.2*
CN1CCC(=NNC(=O)CN(c2ccc([N+](=O)[O-])cc2)S(=O)(=O)c2ccccc2)CC1 | · | i
COc1ccc(CCC(C)NCc2ccc(C(F)(F)F)cc2)cc1 (stereo not drawn) | 2.2 | i
Oc1ccc(NCc2cccc(OCc3ccccc3)c2)cc1 | · | i
COc1ccc(NC(=O)c2ccccc2OCc2ccc(F)cc2)c(OC)c1 | · | i
COCCn1c(-c2ccc3ccccc3c2)nc2c1c(=O)[nH]c(=O)n2CC(C)C | · | i
CC(C)N1C(=S)N(Cc2ccco2)C(=O)C1CC(=O)Nc1ccccc1 (stereo not drawn) | 2.7 | i
CCN1CCN(CCNC(=O)c2ccc(CS(=O)c3ccc(Cl)cc3)o2)CC1 (stereo not drawn) | 1.2 | i
Fc1ccc(-c2nc3ccccc3[nH]2)cc1 | 0.68 | i
Cc1ccccc1NC(=O)c1cc(C(=O)c2cc(Cl)ccc2O)cn(-c2ccccc2C)c1=O | -5.6 | -5.6*
C=CCn1c(CSCc2ccc(Cl)cc2)nnc1SCC(=O)NCc1ccccc1 | -6.5 | -6.5*
Cc1ccc(N(C)S(=O)(=O)c2cccc(C(=O)NCC(c3cccs3)N3CCOCC3)c2)cc1 (stereo not drawn) | -6.8 | -6.8*
Cc1cc(C(C)(C)C)oc1C(=O)N(CC(=O)NC1CCCC1)Cc1ccccc1Cl | -6.2 | -6.2*
CCc1nc(C)cn1S(=O)(=O)c1cc(F)ccc1OC | 1.9 | i
O=C(O)COCC(=O)N1CCCN(c2nccc(C(F)(F)F)n2)CC1 | · | i
CC(c1cccs1)N(C(=O)Nc1ccccc1)C1CCCCC1 (stereo not drawn) | -5.9 | -5.9*
CCOC(=O)N(NC(=O)C(O)(c1ccccc1)c1ccccc1)c1ccccc1 | -6.1 | -6.1*
CCOC(=O)N/N=C(/C)c1ccc(N2C(=O)C3CCCCC3C2=O)cc1 (stereo not drawn) | · | i
CCN(CC(=O)NCc1cccs1)C(=O)c1cccc(S(=O)(=O)Nc2ccccc2Cl)c1 | · | i
COc1ccc(Cc2nc(C(=O)Nc3ccc(Cl)cc3)cs2)cc1 | -5.8 | -5.8*
CCCN1C(=O)/C(=C/c2ccc(C)o2)SC1=Nc1ccc(OC)cc1 | · | i
O=C(CN1C(=O)C2CCCCC2C1=O)Nc1nc2ccc(F)cc2s1 (stereo not drawn) | -6.2 | -6.2*
COc1ccc(NS(=O)(=O)c2ccc3nc(COc4ccc(C#N)cc4)[nH]c3c2)cc1 | 2.1 | i
SMILES | KCNQ2 pot | KCNQ2 block
COc1ccc(CN(C)Cc2nc3scc(-c4ccccc4)c3c(=O)[nH]2)cc1OC | · | i
COc1ccc(Cl)cc1NC(=O)C/C(C)=N/NC(=O)Cc1ccccc1 | 0.87 | i
O=C(Nc1nnc(C2=COCCO2)o1)c1cccc(F)c1 | 2.5 | i
CCN(CC)CCOc1ccc(Br)cc1 | · | i
COC(=O)C(C)NC(=O)CNS(=O)(=O)c1ccc(F)cc1 (stereo not drawn) | · | i
NC(=O)CSc1nnc(-c2ccccn2)n1Cc1ccco1 | · | i
Cc1ccccc1NC(=O)c1ccc(C)c(S(=O)(=O)Nc2cccnc2)c1 | · | i
CCCN1C(=O)/C(=C/c2ccc(C)s2)SC1=Nc1ccc(OC)cc1 | -6.2 | -6.2*
CCCN1C(=O)/C(=C/c2ccco2)SC1=Nc1ccc(OC)cc1 | · | i
COc1ccc(OC)c(C(=O)CSc2nnc(Cc3cccs3)n2CCc2ccccc2)c1 | -7.1 | -7.1*
CN(C)C1(CNC(=O)C2CCN(S(=O)(=O)c3cc(Cl)ccc3Cl)CC2)CCCCC1 | 0.12 | i
CCCCCCOC1(c2ccccc2)OC(=O)c2ccccc21 (stereo not drawn) | · | i
COc1ccc(C(CNC(=O)c2oc3ccc(OC)cc3c2C)N2CCCC2)cc1 (stereo not drawn) | · | i
Cc1ccc(NC(=S)NCC(C)CSc2ccc(Cl)cc2)cc1 (stereo not drawn) | 13* | i
C=CCN1C(=O)c2ccc(C(=O)N3CCC(C(N)=O)CC3)cc2C1=O | 1.1 | i
Cc1ccc(NC(=O)Cn2cnc([N+](=O)[O-])c2)cc1C | · | i
Cc1ccc(N(CC(=O)Nc2ccccc2-c2ccccc2)S(=O)(=O)c2ccccc2)c(C)c1 | -7.7 | -7.7*
COc1ccc(C(C)NC(=S)NCc2ccc(F)cc2)cc1 (stereo not drawn) | 1.2 | i
COc1ccc(OC)c(S(=O)(=O)N2CCCC(C(=O)N3CCCCCC3)C2)c1 (stereo not drawn) | · | i
CCOC(=O)c1c(-c2ccccc2)csc1NC(=O)CCN1C(=O)c2ccccc2C1=O | · | i
